From PubChem BioAssay
Compounds with a hit are over-represented: about 7.9% of the library has one in this group of screens.
HCV inhibitor: HCV inhibition; Huh7.5.1 HCVcc-Cre infection, luciferase reporter, 44 h; Potency, µM (top dose mostly 41.8 µM), hits mostly inhibitors; 340,000 compounds, 3.4% hits; AID 651820; active = well fitted inhibition curve with a large enough effect; inconclusive = small, poorly fitted or top-dose-only effect, or another doubt; inactive = no such curve, though single readings can be large or run the other way
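Cells (1,000/well) were plated 4 h before compound, then infected with HCVcc-Cre virus (~0.5 moi). After 44 h further culture, infection was read as luciferase luminescence following a 15 min substrate incubation at room temperature.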
MARV entry inh: inhibitors of Marburg virus binding or cell entry; Potency, µM (doses to about 37.8 µM), actives largely listed as inhibitors; Marburg virus pseudotyped entry inhibition, cell reporter; 300,000 compounds, 1.8% hits; calls by dose curve; tested in HEK293 cells
FMDV inh: antivirals against foot and mouth disease virus | FMDV antiviral cell-based qHTS | Potency, µM (titrated, usually from 57.9 µM), usual class: inhibitors | 410,000 compounds, 1.2% hits | AID 1159524; calls by dose curve; tested in HEK293T cells; note: read-out not given here; nearly all actives have a fitted effect of over 45% in size
HCMV antiviral: inhibitors of human cytomegalovirus; 410,000 compounds, 4.5% hits; HFF cells, HCMV-luciferase reporter, 72 h; active compounds read low; activity change, negative = inhibition, % at 57.5 µM; in the data active = activity change below about -60%; inconclusive = no clear call, values can overlap the other calls; inactive = above about -39%
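Human foreskin fibroblasts infected with luciferase-reporter HCMV at MOI 1 PFU/cell, compounds at two doses. Luciferase measured 72 h post infection; normalized to buffer-only basal and Salinomycin (10uM) controls.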
LASV entry inh: Lassa virus entry inhibition | Lassa virus pseudotype entry inhibition, cell reporter | Potency, µM (series often up to 37.9 µM), hits mostly inhibitors | 300,000 compounds, 1.2% hits; calls by dose curve; tested in HEK293 cells; note: nearly all actives have a fitted effect of over 50% in size
Numbers stand for hits; - = inactive; ? = inconclusive; . = no result shown.

SMILES	HCV inhibitor	MARV entry inh	FMDV inh	HCMV antiviral	LASV entry inh
O=C(C=Cc1ccccn1)c1ccccc1O	-	-	?	-80.0	-
Cc1noc(-c2ccc(N(C)Cc3ccccc3)c([N+](=O)[O-])c2)n1	.	-	-	-	?
CCCCCC(=O)Nc1ccc(-c2csc(C)n2)cc1	-	-	-	-	-
COc1ccc(-c2nc(CN3CCN(Cc4ccccc4)CC3)c(C)o2)cc1	-	.	-	-	.
Cc1cnc(CNc2cc(-c3ccc(N(C)C)cc3)ncn2)cn1	.	.	-	.	.
CCOC(=O)c1c(C)c(C(=O)NCc2cccnc2)c(C)n1CC	-	-	-	-	-
CCCCCNC(=O)C(c1ccnc2ccccc12)n1c(=O)c(-c2cc3ccccc3[nH]2)nc2ccccc21 (stereo not given)	.	.	-	-	.
Cc1ccc(-n2ncc3c(N4CCCCCC4)ncnc32)cc1	.	.	20µM	-99.2	?
O=C(COC(=O)CCS(=O)(=O)c1ccccc1)Nc1ccc(N2CCCCC2)cc1	-	.	-	-	.
Cc1noc(C)c1COc1ccccc1C(=O)N1CCN(S(=O)(=O)c2cccc(Cl)c2)CC1	-	-	-	-	-
Cc1ccc(-c2nc(NC(=O)c3nn(C)cc3[N+](=O)[O-])sc2C)cc1	4.5µM	-	11µM	-104	.
COc1cc(C2c3cc4c(cc3OC(NCCc3ccccc3)C2C)OCO4)cc(OC)c1OC (stereo not given)	-	?	-	-82.0	?
CC(C)C[C@@H](CN1CCC[C@@H]1CN1C(=S)NC[C@@H]1Cc1ccc(O)cc1)N1C[C@H](Cc2ccc(O)cc2)N(CC2CCCCC2)C1=S	.	.	-	-100	.
O=C1C2CC=CCC2C(=O)N1c1ccc(NCCc2ccc(Cl)cc2)c([N+](=O)[O-])c1 (stereo not given)	-	?	-	-	-
COc1ccc(CCN(C)c2ncnc3sccc23)cc1OC	10µM	.	28.2µM	?	.
CC(C)(C)N(Cc1ccc2c(c1)OCO2)C(=O)/C=C\S(=O)c1ccccc1 (stereo not given)	11µM	?	-	-	?
CCN(CC)S(=O)(=O)c1cc(NC(=O)CN2C(=O)NC(C)(c3ccccc3)C2=O)ccc1C (stereo not given)	-	-	-	-	?
COc1cccc(Cn2c(=O)c(-c3cccs3)nc3cnc(Nc4ccccc4)nc32)c1	.	.	-	.	.
O=C(O)COCC(=O)N1CCN(c2cc(C(F)(F)F)nc3ccccc23)CC1	-	.	-	-	.
O=C1CNC(=S)N1Cc1ccccc1Cl	-	.	-	-	.
CN(C)S(=O)(=O)Oc1ccsc1C(=O)Nc1ccccc1Cl	?	-	-	-	-
COc1ccc(-n2c(/C=C3/C(=O)Nc4ccccc43)nc3ccccc3c2=O)cc1	-	?	?	?	?
COc1cc(-c2noc(CSc3nc(-c4ccc(F)cc4)cc(=O)[nH]3)n2)cc(OC)c1OC	.	.	-	-	-
CC1(C)CC(=O)C2=C(C1)OC1=C(C(=O)CC(C)(C)C1)C2c1ccc(O)cc1O	?	?	6.3µM	-102	-
CN(C)S(=O)(=O)N1CCC(Oc2ccc(C(=O)NC3CCCCC3)cc2)CC1	-	-	-	-	-
SMILES	HCV inhibitor	MARV entry inh	FMDV inh	HCMV antiviral	LASV entry inh
O=C(O)c1cccc(N/N=C/c2ccc(F)c(F)c2)c1	-	?	-	-	4µM
O=C(Oc1c(Cl)cc(Cl)c2cccnc12)c1ccco1	?	?	?	-102	?
CN(C)CCCNC(=O)/C(=C\c1ccc(-c2cccc([N+](=O)[O-])c2)o1)NC(=O)c1ccccc1	?	?	-	-66	-
Cc1c(C(C)NC(=O)c2cc(COc3cccc4cnccc34)on2)cnn1C (stereo not given)	7.1µM	.	?	-86	.
CN1CCc2c1nc1ccccc1c2N=C1CCCN1Cc1ccccc1	?	?	-	-61	?
CCC(=O)N1CCN(c2ccc(-n3c(=O)ccc4cnc5ccc(-c6cnc7ccccc7c6)cc5c43)cc2C(F)(F)F)CC1	.	.	.	-83	.
Cc1cccc(C)c1N(CC(=O)NCc1ccc(F)cc1)C(=O)c1csnn1	-	.	-	-	.
Cc1ccc(-n2c(=O)c3ccc(C(=O)NCc4ccco4)cc3n(Cc3cccc(Cl)c3)c2=O)cc1	.	?	-	-	-
COc1cc2nc(NCc3ccc(C)cc3)n3nc(-c4ccccc4)nc3c2cc1OC	.	-	-	-	.
CC1=C(C(=O)Nc2ccc3[nH]ncc3c2)C(c2ccc(F)cc2)NC(=O)N1 (stereo not given)	.	.	.	.	-
Cc1c(C(=O)Nc2ccccc2)c2ccc(C(F)(F)F)cc2n1O	?	?	?	-94.6	-
C[C@H](Cc1ccc(O)c(O)c1)[C@@H](C)Cc1ccc(O)c(O)c1	.	14.1µM	-	.	?
O=C(COC(=O)c1cc(F)cc(F)c1)NCCCc1ccccc1	-	.	-	-	.
CC(Cc1ccc(O)c(O)c1)C(C)Cc1ccc(O)c(O)c1 (stereo not given)	10µM	?	-	.	?
Cc1ccc(C(=O)N/C(=C\c2ccc(-c3ccccc3[N+](=O)[O-])o2)C(=O)NCCCN2CCOCC2)cc1	25µM	?	-	-	?
Cc1cnc(C(=O)Nc2cccc(-c3nnc4n3CCCCC4)c2)cn1	-	-	-	-	-
Cc1ccn2c(Nc3ccccc3)c(-c3ccccn3)nc2c1	8.9µM	?	-	-	5.8µM
CC[C@@H](CC1CCCCC1)C(=O)N(Cc1ccccc1)c1ccccc1	10µM	.	?	?	.
Cc1ccccc1Nc1nc(N)c(C(=O)c2ccccc2Cl)s1	.	.	-	-68.9	-
COc1cc2c(CCNC(C)=O)c[nH]c2cc1Cl	-	?	-	-92	-
COCCNC(=O)C1CCCN(C(=O)c2cc(C)nn2C(C)(C)C)CC1 (stereo not given)	.	.	-	-60	.
CCOC(=O)/C(=C\c1ccc(N2CCC(c3ccccc3)=N2)cc1)C(C)=O	-	2.82µM	-	-	7.94µM
CC(C)c1ccc(Nc2c(-c3ccccn3)nc3ccccn23)cc1	.	?	?	-87	?
O=[N+]([O-])c1ccc(Cl)c(S(=O)(=O)/N=C(/c2ccccc2)N2CCOCC2)c1	-	-	-	-104.7	?
COc1ccc(CCNC(=O)c2ccc3c(c2)N(Cc2ccc(F)cc2)CCS3)c(OC)c1	?	7.9µM	-	-	-
SMILES	HCV inhibitor	MARV entry inh	FMDV inh	HCMV antiviral	LASV entry inh
COc1ccc(C(=O)COC(=O)c2ccc(NC(=O)c3ccccc3)cc2)cc1	10µM	-	-	-	-
CN(Cc1cccnc1)C(=O)c1cc(COc2ccc3c(c2)CCCC3)on1	.	?	-	-65	?
CCOc1ccc(NC(=O)Cn2c(=O)oc3cc(S(=O)(=O)N4CCC(C)CC4)ccc32)cc1	.	-	?	?	-
CC1CCc2nc(NC(=O)Cc3cccs3)sc2C1 (stereo not given)	?	-	-	-	-
COc1ccc2[nH]cc(CCNC(C)=O)c2c1	?	?	-	-	-
Cc1ccccc1OCCCn1c(-c2ccc(Cl)cc2)nc2ccccc2c1=O	.	-	-	-	-
Cc1ccccc1NC(=O)CSC1=C(C#N)C(c2ccsc2)CC(=O)N1 (stereo not given)	?	?	-	-62	-
Cc1cc(C)cc(NC(=O)CSCn2nnc3c(=O)[nH]c(Cc4ccc(F)cc4)nc32)c1	.	-	-	-	-
CCCCCC(C)NC(=O)c1cc(S(=O)(=O)N2CCCCC2)ccc1N1CCOCC1 (stereo not given)	-	.	-	-	.
CCCNC(=O)N1CCN(c2nc(C(C)C)c3c(c2C#N)CC(C)(C)OC3)CC1	?	.	?	-66	.
